High-throughput results (PubChem BioAssay)
Shiga inhibitor = blocks Shiga toxin action in Vero cells; inhibition, % at 38.7 µM; 290,000 compounds, 9.2% hits; Vero cells, Shiga toxin protein synthesis inhibition reporter; in the data active = inhibition mostly above about 28%, no sharp cut-off; inactive = mostly below about 43%; also: 0% is about no effect
Pf growth 48h = inhibits P. falciparum growth in the first generation, 48 h | AID 504832 | 310,000 compounds, 5.9% hits | P. falciparum luciferase growth in erythrocytes, 48 h | Potency, µM (doses to about 28.7 µM), for inactives: at the highest dose activity change, negative = inhibition, actives largely listed as inhibitors; also: potency is read from the fitted curve at half-maximal effect; % is scaled to controls: 0 for no effect and ±100 for the full control effect
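In quantitative HTS format, infected erythrocytes bearing luciferase-reporter parasites were treated for a single generation at 37 C. Luminescence after adding detection reagent served as the growth measure.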
Pf growth 96h = inhibits malaria parasite growth, 96 h. P. falciparum luciferase reporter growth, 96 h. Potency, µM (titrated, usually from 28.7 µM), without a hit: at the top dose activity change, negative = inhibition, hits mostly inhibitors. 320,000 compounds, 6.9% hits; also: potency is read from the fitted curve at half-maximal effect; % is scaled to controls: 0 for no effect and ±100 for the full control effect
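P. falciparum expressing integrated firefly luciferase grown in erythrocytes (2% hematocrit, 0.05% parasitemia final) with compounds for 96 hours at 37 C, 5% CO2. Growth inhibition read as loss of luminescence after adding luciferase detection reagent.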
CHX counter = affects cycloheximide protein synthesis inhibition readout, counter-screen; cell reporter, cycloheximide protein synthesis inhibition counterscreen; max response, %; 300,000 compounds, 12% hits; AID 2314; in the data active = max response mostly above about 13%, no sharp cut-off; inactive = mostly below about 14%; also: read at 38.3 µM for the half of the compounds with a filed dose; 0% is about no effect
HCMV antiviral = inhibitors of human cytomegalovirus; HFF cells, HCMV-luciferase reporter, 72 h; hits give low values; activity change, negative = inhibition, % at 57.5 µM; 410,000 compounds, 4.5% hits; AID 1259415; in the data active = activity change below about -60%; inconclusive = no clear call, values can overlap the other calls; inactive = above about -39%; also: % is scaled to controls: 0 for no effect and ±100 for the full control effect
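Luciferase read-out from HCMV-luciferase-infected HFFs (MOI 1 PFU/cell) 72 h post infection at 37C; compounds added after 16 h cell attachment; activity normalized between buffer-only basal and Salinomycin (10uM) inhibitor controls.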
Active calls of the source: *; i = inactive; ? = inconclusive; . = not tested or not shown; [ ] = remark or other dose. Compounds with a hit are over-represented: about 20% of the library has one in this group of screens. Unless noted, calls follow the shape of the dose curve; as a rule, active = well fitted inhibition curve with a large enough effect; inconclusive = small, poorly fitted or top-dose-only effect, or another doubt; inactive = no such curve, though single readings can be large or run the other way.

SMILES	Shiga inhibitor	Pf growth 48h	Pf growth 96h	CHX counter	HCMV antiviral
Oc1[nH]c2ccccc2c1N=Nc1c(F)c(F)c(Cl)c(F)c1F	1	11%	?	0	-97*
O=C(NCC1CCCO1)C(c1ccc(F)cc1)N(CC1CCCO1)C(=O)c1ccc(-c2ccccc2)[nH]1 (centres undefined)	-3	2.1µM*	26%	-2	7
CCOc1ccc(N(C(C)C(=O)N/N=C(\C)c2cccc(NC(=O)c3ccccc3)c2)S(C)(=O)=O)cc1 (centres undefined)	37	?	?	-4	-5
COc1ccc(CN(C(=O)Nc2cc(C)ccc2C)C2CCN(C(C)=O)CC2)cc1	.	.	.	.	-6
COc1ccc(OCc2cccc(C(=O)NN)c2)cc1	140*	343%	197%	124*	105
C[C@H]1CCCC(=O)CCCCCc2cc(O)cc(O)c2C(=O)O1	-4	4.1µM*	9.3µM*	-4	?
CCOc1ccc(NC(=O)Cc2csc(COc3cccc(C)c3)n2)cc1	.	.	.	.	18
CCN1CCN(C(=O)c2cc3cc4cc(OC)ccc4nc3s2)CC1	25*	22%	.	12*	-12
CC(=O)NC(c1cccc(F)c1)c1nc(-c2cnc3ccccc3c2)cs1 (centres undefined)	.	.	.	.	50
NC(N)=N/N=C/c1ccccc1	-13	.	-47%	-2	6
COCC(=O)c1[nH]c2ccccc2c1C	-2	1%	3.7µM*	11	36
CC(C)c1nnc(NC(=O)c2cccc(NC(=O)C(F)(F)F)c2)s1	84*	362%	49%	47*	127
O=C(CCCc1ccccc1)Nc1ccnn1C1CCN(Cc2ccc(CO)o2)CC1	-6	-18%	55%	-1	7
CCOP(=O)(OCC)C(NC(=O)/C=C/c1ccc(OC)cc1)c1ccccc1 (centres undefined)	-9	-17%	22%	-3	2
COc1cccc(-c2nnc(-c3ccc(C(F)(F)F)cc3)o2)c1OC	26	169%	9%	21*	38
COc1ccc2nc3sc(C(=O)NCCN4CCc5ccccc5C4)cc3cc2c1	53*	9.3µM*	?	43*	8
CCNC(=O)c1ccccc1SCC(=O)Nc1ccc(F)cc1	-11	72%	103%	-12	0
O=C(CNC(=O)c1ccco1)Nc1ccc(Br)cc1	61*	40%	61%	45*	7
O=C(N1CCOCC1)N(Cc1cccs1)C1CCCC1	-13	-7%	7.4µM*	-3	-27
COc1ccc(C(NC(=O)/C=C/c2ccco2)c2ccc(OC)c(OC)c2)cc1 (centres undefined)	85*	-27%	?	42*	-13
CCOc1ccc(-c2nc(SCC(=O)c3ccccc3)n[nH]2)cc1	.	.	.	.	0
O=C1CN(C(=O)COc2ccc(Cl)cc2)C(c2ccc(F)cc2)c2cc(Br)ccc2N1 (centres undefined)	.	.	.	.	-12
CC(C)c1ccc(-n2c(O)c(/C=N/NC(=O)c3ccncc3)c(=O)[nH]c2=O)cc1	-4	18%	-13%	-3	17
COc1ccccc1OCCn1c(C)c(C=O)c2ccccc21	-4	?	?	1	-12
COc1ccc(Cc2nnc(SCC(=O)N(C)CC(=O)Nc3ccc(C)cc3)o2)cc1	.	2%	-5%	.	-28
SMILES	Shiga inhibitor	Pf growth 48h	Pf growth 96h	CHX counter	HCMV antiviral
COc1ccc2o/c(=N/NC(=O)c3cccs3)c(C(N)=O)cc2c1	71*	94%	?	36*	14
CC(C)CCOc1ccc(/C=C2\CCn3c2nc2cc(C(=O)O)ccc2c3=O)cc1	17	?	?	-1	-18
Cn1c(NC(=O)C(C)(C)Oc2ccc(Cl)cc2)cc(=O)n(C)c1=O	-5	-18%	2%	-2	-32
COc1cc(C)ccc1OCc1cc(C(=O)NC2CCOCC2)no1	.	.	.	.	29
Cc1ccc(N=Nc2cc(C)ccc2N)cc1	50*	232%	i	38*	0
O=C(Nc1cccc(Cl)c1)c1ccccc1	.	24%	85%	.	81
Cc1cnc(C(=O)OCC(=O)Nc2ccccc2[N+](=O)[O-])cn1	.	.	.	.	9
COc1ccccc1N1CCN(c2ncnc3nc[nH]c23)CC1	-14	1%	68%	-4	-6
